Rows were chosen to be rich in hits. Some 0.68% of all compounds tested hit in one or more screens of this group.
Sa RN4220 lethal: kills Staphylococcus aureus RN4220; S. aureus RN4220 growth, OD600, 16 h; inhibition, % (test concentration not listed); 330,000 tested, 0.33% active; AID 1259311; in the data active means inhibition above about 85%;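 further: plate controls were untreated cells for no effect and reference antibiotic for full effect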
Sa ugtP lethal: kills S. aureus RN4220 lacking UgtP | 330,000 tested, 0.54% active | growth inhibition, % (concentration not given with the values) | S. aureus RN4220 ugtP deletion, OD600 growth, 16 h; in the data active means growth inhibition above about 68%;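 further: plate controls were untreated wells for no effect and antibiotic for full effect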
Mtb hypoxia rep: Mtb hypoxia fluorescent reporter inhibition; 300,000 tested, 0.1% active; fluorescence inhibition, % (concentration not given with the values); M. tuberculosis hypoxia-regulated fluorescent reporter, fluorescence; AID 1159583; in the data active means fluorescence inhibition mostly above about 23%, no sharp cut-off; inactive means mostly below about 17%
The depositor's hits bear a star; nt = no result given; + = active, no number; ! = not active in a repeat.

SMILES | Sa RN4220 lethal | Sa ugtP lethal | Mtb hypoxia rep
O=S1(=O)CCOCC(Cc2ccccc2)N1Cc1cccc(Cl)c1 (stereo not given) | 9 | 8 | 1
CC(Cn1nnc2ccccc21)=NOC(=O)c1cc(F)c(F)cc1Cl | 3 | 10 | 10
Cc1cccc(C(=O)NN=C2CS(=O)(=O)N(C)c3ccsc32)c1 | 3 | 2 | -4
CC[N+]1(C)C2CCC1CC(OC(=O)C1CCC(C(=O)OC3CC4CCC(C3)[N+]4(C)CC)(c3ccccc3)c3ccccc31)C2 (stereo not given) | 7 | 9 | 3
O=C(C[n+]1cc(-c2ccc(Cl)cc2)n2c1CCCCC2)c1ccccc1 | 1 | -10 | -3
O=C(N/N=C/c1c(O)n(C2CCCCC2)c(=S)[nH]c1=O)c1ccccc1O | 77 | 92* | 8
Oc1ccc(C=NN(c2ccccc2)c2ccccc2)cc1O | 13 | 1 | 7
Cc1ccc(-c2nnc(NC(=O)c3ccc([N+](=O)[O-])o3)o2)c(C)c1 | -3 | 92* | nt
Cc1cc(C)n(N=Cc2ccccc2O)c(=O)c1 | 2 | 7 | 4
COc1ccc(-c2nc(N3CCCCCC3)sc2C(=O)c2ccccc2)cc1 | 0 | 73 | nt
CC(=O)CC(O)CC(=O)C1OC(=O)CCCCCC=CCc2ccccc21 (stereo not given) | 3 | -2 | -1
CC1CCCCN1S(=O)(=O)c1ccc(C(=O)Nc2nnc(-c3ccccc3Cl)o2)cc1 (stereo not given) | 98* | 98* | -5
COC(=O)C1=C(c2ccccc2OCc2ccccc2)CC2CCC1N2C(=O)NCCN1CCOCC1 (stereo not given) | 7 | 7 | 11
CC(C)(C)c1ccc(OCc2ccc(C(=O)NN=Cc3ccc(O)c(O)c3)cc2)cc1 | 47 | 94* | 10
Cc1ccccc1SCC(=O)NN=Cc1ccc(F)cc1 | 5 | 4 | 6
CC(=O)OC1C2C(CC(C)C3C=CC(=O)[C@]31C)OC(=O)C2C (stereo not given in full) | 8 | 8 | 15
COc1cc(/C=C(\C#N)c2nc3ccccc3s2)cc([N+](=O)[O-])c1O | 66 | 82 | nt
C[C@@]12C(=O)Nc3cc(F)c(F)cc3C(=O)N1C1c3cc(Cl)ccc3OCC1C2c1ccccc1 (stereo not given in full) | -15 | -7 | -4
O=C(Nc1nnc(-c2cccs2)o1)c1cccc(Oc2ccccc2)c1 | 99* | 100* | 5
CC[C@@]12C(=O)N(c3ccc(C)cc3)C(=O)N1C(c1ccc(OC)cc1)C1C(=O)N(C(C)(C)C)C(=O)C12 (stereo not given in full) | 7 | 0 | -3
CCOC(=O)C1C2COc3ccc(Br)cc3C2N2C(=O)N(c3ccc(Br)cc3)C(=O)[C@@]12C (stereo not given in full) | 5 | 19 | 5
Cc1cc(C=C2SC(N)=NC2=O)c(C)n1-c1ccc(F)cc1 | 5 | -1 | 9
CC(C)(C)OC(=O)NC(Cc1ccccc1)C(=O)NC(CO)C(O)C1CC1C(=O)NC1CCCCC1 (stereo not given) | 10 | -1 | 14
Cc1ccc(S(=O)(=O)N2CCOCC2)cc1NC(=O)CSc1nc2ccccc2c(=O)n1Cc1ccccc1 | 2 | 4 | -7
CCCCCCCCCCCC1=C(O)C(=O)C=C(O)C1=O | 99* | 100* | nt
SMILES | Sa RN4220 lethal | Sa ugtP lethal | Mtb hypoxia rep
COC(=O)c1ccc2c(=O)n(-c3ccccc3F)c(=S)[nH]c2c1 | 88 | + | 14
O=C(Cn1nc2ccccc2n1)NN=Cc1cc([N+](=O)[O-])ccc1O | 95* | 88* | 6
C(=NN1CCOCC1)c1cn(-c2ccccc2)nc1-c1ccccc1 | -1 | 7 | 6
CC(C)(C)c1ccc(C=CC(=O)O)s1 | 9 | 1 | 1
CCN(CC)CCOc1ccc(C(=C(Cl)c2ccccc2)c2ccccc2)cc1 | 97*! | 71 | nt
O=C(/C=C/c1ccccc1)C1C(=O)c2ccccc2C1=O | 18 | -3 | 2
COc1ccc([N+](=O)[O-])c(S(=O)(=O)c2ccccc2)n1 | 42 | 96* | 20
CS(=O)(=O)c1ccc2nc(NC(=O)c3ccc(NS(=O)(=O)c4ccc(F)c(F)c4)cc3)sc2c1 | 3 | 12 | 4
CCC1CCCCN1S(=O)(=O)c1ccc(C(=O)Nc2nnc(C3CC3)o2)cc1 (stereo not given) | 62 | 50 | -1
O=C(Nc1nnc(-c2ccc3c(c2)OCCO3)o1)c1ccc(Cc2ccccc2)cc1 | 99* | 100* | 8
O=C(NNC1=C(C(=O)C(F)(F)F)CCC1)c1ccccc1Cl | -13 | 83 | 4
CCOC1OC(C(=O)NCc2ccccc2)=CC(C2CCCCC2)C1CCCO (stereo not given) | 3 | -3 | 11
Cc1ccc(-c2[nH]nc(N)c2N=Nc2ccccc2C)cc1 | 12 | 79 | 7
Cc1cc(Cl)ccc1NC(=O)C(=O)NN=Cc1ccc2c(c1)OCO2 | 2 | 3 | -1
CC(C)(C)OC(=O)CC1CC=CCC(CC(=O)NCCO)C(=O)NC(Cc2ccccc2)COC1=O (stereo not given) | 7 | 0 | 8
CC[n+]1c(/C=C/c2ccc(OC)c(OC)c2)ccc2ccccc21 | 1 | 4 | 8
CCC(C(=O)NC1C(=O)N2C(C(=O)O)=C(CSc3nnc(C)s3)CSC12)c1ccccc1 (stereo not given) | 100* | 100* | nt
COc1cccc(NCc2cc(=O)oc3cc(C)c(O)cc23)c1 | 97* | 100* | -2
CC1CN(C(C)CO)C(=O)c2cccc(NC(=O)Nc3ccc(C(F)(F)F)cc3)c2OC1CN(C)Cc1ccc(Cl)c(Cl)c1 (stereo not given) | -4 | -14 | 3
COc1cccc(-c2nnc(NC(=O)c3ccccc3Br)o2)c1 | 9 | 11 | 5
O=C(NCc1nc2ccccc2[nH]1)C1=CC(c2ccccc2)CC(OCc2ccc(CO)cc2)O1 (stereo not given) | 1 | 7 | 18
CSc1nc(C)cc(OCC(=O)NN=Cc2ccccc2O)n1 | 2 | 2 | 7
COC(=O)C1=C(c2cccc(OC)c2OC)CC2CCC1N2C(=O)NCCCOC(C)C (stereo not given) | 3 | 5 | 13
CN1CCN(c2ccccc2NC(=O)c2ccc([N+](=O)[O-])o2)CC1 | 9 | 28 | -6
Cc1c(C=NNc2nc3ccccc3[nH]2)c2ccccc2n1C | 99* | 99* | -13
SMILES | Sa RN4220 lethal | Sa ugtP lethal | Mtb hypoxia rep
Cc1nnc(SCC2=C(C(=O)O)N3C(=O)C(NC(=O)COc4ccccc4)C3SC2)s1 (stereo not given) | 100* | 101* | nt
O=C(CSCc1ccccc1)NN=Cc1ccc(OCC(=O)N2CCCCC2)cc1 | 5 | -1 | 2
CCOC(=O)CC1c2cc(C(F)(F)F)ccc2S(=O)(=O)N1C(C)C (stereo not given) | 6 | 4 | 5
N#CC(=Cc1ccc(Oc2ccc(C(F)(F)F)cc2[N+](=O)[O-])cc1)c1nc2ccccc2[nH]1 | -8 | -39 | -24
CCCOc1ccc(CSC(=N)N)cc1C(=O)OC | 2 | 7 | -4
O=C(N/N=C/c1c(O)n(C2CCCCC2)c(=S)[nH]c1=O)c1ccccc1 | 5 | -7 | -11
Cc1ccc(-c2[nH]nc(N)c2N=Nc2cccc(Cl)c2C)cc1 | 84 | 99* | -6
O=C(NC1CC=CCC(CC(=O)N(CCO)Cc2ccccc2)C(=O)NC(Cc2c[nH]c3ccccc23)COC1=O)OCC1c2ccccc2-c2ccccc21 (stereo not given) | -1 | -21 | 19
O=C(Nc1ccc(OCC(F)(F)C(F)F)c(C(F)(F)F)c1)c1ccccc1O | 112* | 100* | nt
COCCNC(=O)Cn1nc(C(F)(F)F)c(Br)c1C | 4 | -2 | 3
O=C(NN=Cc1cc(Cl)ccc1O)c1ccc(Br)cc1 | 74 | 90* | 13
